Test [1] concerns the target T1, Inhibitor of nuclear factor kappa-B kinase subunit epsilon (Homo sapiens) (UniProt Q14164).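 Also: reported values are averaged percent inhibition figures against human IKKε.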
T1 sequence (whole entry): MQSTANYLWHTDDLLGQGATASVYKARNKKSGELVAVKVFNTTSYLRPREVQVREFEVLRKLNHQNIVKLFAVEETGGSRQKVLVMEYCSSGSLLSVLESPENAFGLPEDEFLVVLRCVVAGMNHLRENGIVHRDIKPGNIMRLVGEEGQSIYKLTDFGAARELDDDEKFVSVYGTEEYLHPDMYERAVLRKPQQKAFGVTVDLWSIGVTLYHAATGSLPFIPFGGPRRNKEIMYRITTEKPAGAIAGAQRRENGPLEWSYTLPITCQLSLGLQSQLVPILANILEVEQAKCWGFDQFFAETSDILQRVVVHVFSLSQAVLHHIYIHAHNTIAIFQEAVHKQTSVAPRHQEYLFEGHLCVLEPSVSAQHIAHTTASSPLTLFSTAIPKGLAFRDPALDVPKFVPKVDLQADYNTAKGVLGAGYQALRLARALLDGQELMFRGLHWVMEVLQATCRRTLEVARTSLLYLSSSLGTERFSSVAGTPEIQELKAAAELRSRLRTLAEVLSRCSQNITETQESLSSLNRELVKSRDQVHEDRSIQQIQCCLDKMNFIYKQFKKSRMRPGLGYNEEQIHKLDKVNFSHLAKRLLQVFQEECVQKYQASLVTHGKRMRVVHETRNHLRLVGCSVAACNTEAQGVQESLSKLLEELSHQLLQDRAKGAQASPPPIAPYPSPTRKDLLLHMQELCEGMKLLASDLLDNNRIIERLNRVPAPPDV
The settings on record: at 1 µM.

Test [2] concerns the target T2, Serine/threonine-protein kinase Nek1 (Homo sapiens) (UniProt Q96PY6).
T2 sequence (whole entry): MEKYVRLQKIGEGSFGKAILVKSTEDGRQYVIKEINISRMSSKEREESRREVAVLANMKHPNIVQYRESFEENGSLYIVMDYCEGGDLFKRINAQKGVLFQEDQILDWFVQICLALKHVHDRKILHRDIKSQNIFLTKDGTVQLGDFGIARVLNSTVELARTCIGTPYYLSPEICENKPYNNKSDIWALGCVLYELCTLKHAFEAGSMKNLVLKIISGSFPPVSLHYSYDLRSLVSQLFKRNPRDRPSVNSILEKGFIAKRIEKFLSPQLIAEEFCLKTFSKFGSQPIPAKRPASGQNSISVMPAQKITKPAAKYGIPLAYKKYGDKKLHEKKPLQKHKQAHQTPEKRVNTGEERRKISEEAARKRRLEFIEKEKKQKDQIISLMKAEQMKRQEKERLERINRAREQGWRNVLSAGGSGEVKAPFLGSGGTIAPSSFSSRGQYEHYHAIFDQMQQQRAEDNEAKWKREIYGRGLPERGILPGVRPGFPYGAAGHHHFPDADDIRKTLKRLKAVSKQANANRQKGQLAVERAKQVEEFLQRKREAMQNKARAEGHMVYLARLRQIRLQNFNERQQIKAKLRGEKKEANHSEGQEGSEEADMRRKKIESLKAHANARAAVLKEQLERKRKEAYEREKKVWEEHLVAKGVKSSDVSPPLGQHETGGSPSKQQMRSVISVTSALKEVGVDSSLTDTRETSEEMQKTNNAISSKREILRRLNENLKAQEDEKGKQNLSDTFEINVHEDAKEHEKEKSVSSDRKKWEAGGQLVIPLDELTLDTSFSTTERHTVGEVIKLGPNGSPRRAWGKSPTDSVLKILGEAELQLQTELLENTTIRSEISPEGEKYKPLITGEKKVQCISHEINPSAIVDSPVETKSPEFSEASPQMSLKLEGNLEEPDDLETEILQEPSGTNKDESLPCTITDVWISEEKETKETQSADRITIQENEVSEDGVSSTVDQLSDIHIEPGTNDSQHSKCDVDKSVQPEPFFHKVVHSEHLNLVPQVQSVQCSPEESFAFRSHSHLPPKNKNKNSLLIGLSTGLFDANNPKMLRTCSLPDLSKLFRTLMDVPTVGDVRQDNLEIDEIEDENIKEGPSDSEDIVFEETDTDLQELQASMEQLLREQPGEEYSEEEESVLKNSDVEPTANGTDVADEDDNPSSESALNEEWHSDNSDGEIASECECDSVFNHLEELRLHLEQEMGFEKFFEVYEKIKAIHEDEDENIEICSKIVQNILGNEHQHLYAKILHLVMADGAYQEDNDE
The settings on record: at 0.1 µM.

Test [3] concerns the target T2, Serine/threonine-protein kinase Nek1 (Homo sapiens). The note with it: at 1 µM.
For test [4], the target named is T3, Serine/threonine-protein kinase Nek2 (Homo sapiens) (UniProt P51955).
T3 sequence (whole entry): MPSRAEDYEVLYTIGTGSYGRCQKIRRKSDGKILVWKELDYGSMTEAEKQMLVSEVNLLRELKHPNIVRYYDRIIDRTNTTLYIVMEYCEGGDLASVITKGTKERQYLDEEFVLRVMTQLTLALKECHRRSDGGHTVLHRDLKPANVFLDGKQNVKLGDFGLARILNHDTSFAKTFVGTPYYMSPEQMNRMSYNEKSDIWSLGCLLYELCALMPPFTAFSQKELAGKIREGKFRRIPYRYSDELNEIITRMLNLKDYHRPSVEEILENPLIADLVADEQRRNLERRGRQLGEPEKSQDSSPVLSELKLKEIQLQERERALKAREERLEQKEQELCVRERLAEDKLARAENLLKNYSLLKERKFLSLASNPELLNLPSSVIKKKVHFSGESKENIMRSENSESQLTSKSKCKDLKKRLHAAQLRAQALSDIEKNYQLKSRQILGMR
The settings on record: at 0.1 µM.

In test [5] the target is T3, Serine/threonine-protein kinase Nek2 (Homo sapiens). The settings on record: at 1 µM.
For test [6], the target named is Serine/threonine-protein kinase Nek6 (Homo sapiens) (UniProt Q9HC98). The settings on record: at 0.1 µM.
Test [7] shares this target. The settings on record: at 1 µM.
Test [8] has as its target Serine/threonine-protein kinase Nek7 (Homo sapiens) (UniProt Q8TDX7). The note with it: at 0.1 µM.
The target is the same in test [9]. The note with it: at 1 µM.
For test [10], the target named is T4, Serine/threonine-protein kinase Nek9 (Homo sapiens) (UniProt Q8TD19).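 Also: reported value is the mean percent inhibition of NEK9.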
T4 sequence (whole entry): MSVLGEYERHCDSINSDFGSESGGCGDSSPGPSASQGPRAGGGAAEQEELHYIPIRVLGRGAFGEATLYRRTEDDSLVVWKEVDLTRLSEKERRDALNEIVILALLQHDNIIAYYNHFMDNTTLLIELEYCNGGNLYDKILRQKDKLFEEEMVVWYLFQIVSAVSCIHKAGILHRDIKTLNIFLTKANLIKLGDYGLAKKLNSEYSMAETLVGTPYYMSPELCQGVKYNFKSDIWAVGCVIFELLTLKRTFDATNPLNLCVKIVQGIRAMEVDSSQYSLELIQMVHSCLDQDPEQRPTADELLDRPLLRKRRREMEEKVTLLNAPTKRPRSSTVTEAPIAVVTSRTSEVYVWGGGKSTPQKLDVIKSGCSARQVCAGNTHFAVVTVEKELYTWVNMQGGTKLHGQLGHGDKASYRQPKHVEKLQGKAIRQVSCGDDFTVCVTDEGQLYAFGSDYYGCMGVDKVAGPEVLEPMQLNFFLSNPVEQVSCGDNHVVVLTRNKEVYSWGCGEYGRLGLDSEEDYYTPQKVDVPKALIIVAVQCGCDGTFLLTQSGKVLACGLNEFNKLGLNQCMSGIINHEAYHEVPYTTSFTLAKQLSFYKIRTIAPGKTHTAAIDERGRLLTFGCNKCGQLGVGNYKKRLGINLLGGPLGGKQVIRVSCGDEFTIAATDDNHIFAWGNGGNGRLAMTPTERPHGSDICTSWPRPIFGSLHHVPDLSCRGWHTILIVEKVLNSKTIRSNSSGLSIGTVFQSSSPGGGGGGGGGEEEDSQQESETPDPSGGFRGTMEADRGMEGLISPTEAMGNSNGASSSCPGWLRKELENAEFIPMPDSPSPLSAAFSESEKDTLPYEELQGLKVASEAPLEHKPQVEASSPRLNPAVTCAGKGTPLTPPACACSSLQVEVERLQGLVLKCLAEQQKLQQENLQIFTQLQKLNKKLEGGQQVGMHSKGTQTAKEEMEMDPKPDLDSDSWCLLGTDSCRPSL
The note with it: at 0.1 µM.

SMILES strings stand for the structures.

One may read the inhibition as the drop in the measured response relative to a control, in per cent.

Chain of Serine/threonine-protein kinase Nek6 (Homo sapiens) (Q9HC98 whole entry): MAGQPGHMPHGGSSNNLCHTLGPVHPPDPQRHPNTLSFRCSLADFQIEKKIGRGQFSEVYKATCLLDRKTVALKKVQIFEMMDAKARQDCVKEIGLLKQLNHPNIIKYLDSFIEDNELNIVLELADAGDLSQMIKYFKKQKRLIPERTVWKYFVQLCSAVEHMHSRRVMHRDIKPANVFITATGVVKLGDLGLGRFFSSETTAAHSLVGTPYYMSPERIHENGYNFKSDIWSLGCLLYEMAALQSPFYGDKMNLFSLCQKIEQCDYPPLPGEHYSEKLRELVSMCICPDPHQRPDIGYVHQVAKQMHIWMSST
Chain of Serine/threonine-protein kinase Nek7 (Homo sapiens) (Q8TDX7 whole entry, looked up): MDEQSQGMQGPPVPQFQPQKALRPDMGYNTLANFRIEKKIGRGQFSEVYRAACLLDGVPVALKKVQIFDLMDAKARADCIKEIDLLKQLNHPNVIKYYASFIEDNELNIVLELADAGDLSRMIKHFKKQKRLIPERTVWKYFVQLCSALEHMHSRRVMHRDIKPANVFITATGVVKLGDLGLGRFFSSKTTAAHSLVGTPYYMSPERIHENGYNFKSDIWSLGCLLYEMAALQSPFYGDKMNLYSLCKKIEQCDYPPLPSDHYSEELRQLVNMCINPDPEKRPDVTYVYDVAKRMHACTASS

On to `O=S(=O)(CCOCc1ccc(-c2ccc3ncnc(Nc4ccc(OCc5cccc(F)c5)c(Cl)c4)c3c2)o1)c1ccccc1`, for which the inhibition in [1] worked out at 0.73%; in test [2], 1.11%; in test [3] it was 1.59%; in test [4], 3.36%; in test [5], 2.18%; in test [6] it was 0.77%. For the same compound, the inhibition in test [7] was 0.7%; in [8], 1.66%; in [9], 5.83%; in test [10] it was 5%.
Turning to `N#Cc1cccc(Nc2nccc(-c3cnn4ncccc34)n2)c1`, the inhibition in test [1] came to 27.9%; in [2] it was 2.07%; in [3], 10.9%; in [4] it was 1.93%; in [5], 6.24%; in test [6], 3.54%. Further, the inhibition in test [7] was 5.8%; in [8] it was -4.91%; in [9] it was 4.18%; in test [10] it was 7%.
In the case of `NS(=O)(=O)c1ccc(Nc2cc(-c3cccc(O)c3)n[nH]2)cc1`, the inhibition turned out to be 6.34% in test [1]; 3.72% in test [2]; 3.43% in test [3]; 6.7% in test [4]; 7.9% in test [5]; 1.66% in test [6]. In addition, the inhibition in test [7] was -3.5%; in test [8], 6.05%; in [9] it was 4.88%; in test [10] it was 4.44%.
Take `COc1cc2ncnc(Nc3ccc4c(cnn4Cc4ccccc4)c3)c2cc1OC`: the inhibition in test [1] was 4.31%; in [2], 1.6%; in [3], 0.76%; in test [4] it was 2.52%; in [5], -2.69%; in test [6], 9.32%. For the same compound, the inhibition amounted to 3.49% in test [7], 0.26% in test [8], 6.18% in test [9] and 6.67% in [10].
As to `Oc1cccc(-c2nc(-c3ccccc3)[nH]c2-c2ccncc2)c1`, the inhibition is 4.72% in [1]; 2.81% in test [2]; 3.39% in test [3]; 3.98% in test [4]; 4.3% in test [5]; -0.13% in test [6]. Also, the inhibition in test [7] was 4.45%; in test [8] it was 4.5%; in [9] it was 5.32%; in [10], 9.92%.
For `COc1cc2ncn(-c3cc(OCc4ccccc4S(C)(=O)=O)c(C#N)s3)c2cc1OC`, the inhibition amounted to 115% in [1]; 2.58% in [2]; 3% in [3]; 6.68% in [4]; 14.4% in [5]; 3.33% in test [6]. The inhibition in test [7] is -0.15%; in test [8], 4.85%; in [9] it was 3.13%; in [10] it was 3.17%.
In the case of `COc1ccc2ncnc(Nc3ccc(OCc4ccccc4)cc3)c2c1`, the inhibition in test [1] was 1.06%; in [2], 0.79%; in [3] it was 4.16%; in test [4], 1.74%; in test [5], 1.37%; in [6], 4.45%. For the same compound, the inhibition in [7] was 2.35%; in [8], 2.47%; in test [9] it was 2.49%; in test [10], -0.31%.
With `O=C1Nc2ccc(-c3cccnc3)cc2C1=Cc1cc(Br)c(O)c(Br)c1`, the inhibition was 92.1% in test [1]; 2.32% in test [2]; 0.46% in [3]; 4.11% in test [4]; 2.79% in test [5]; 4.82% in test [6]. The inhibition in test [7] amounted to 0.55%; in test [8] it was 5.27%; in test [9], 4.87%; in test [10], 6.61%.

Values taken from ChEMBL document CHEMBL1961873, “Compounds: GSK PKIS; Assays: Nanosyn kinase panel” (2012).
